From ChEMBL document CHEMBL1961873, “Compounds: GSK PKIS; Assays: Nanosyn kinase panel” (2012)

Legend:
[1] = test system: Epidermal growth factor receptor (Homo sapiens), P00533 [T790M]; details: at 1 µM
[2] = test system: Epidermal growth factor receptor (Homo sapiens), P00533 [L858R,T790M]; details: at 0.1 µM
[3] = test system: Epidermal growth factor receptor (Homo sapiens), P00533 [L858R,T790M]; details: at 1 µM
[4] = biological target: Ephrin type-A receptor 2 (Homo sapiens) (UniProt P29317); details: at 0.1 µM
[5] = biological target: Ephrin type-A receptor 2 (Homo sapiens) (UniProt P29317); details: at 1 µM
[6] = biological target: T1, Ephrin type-A receptor 3 (Homo sapiens) (UniProt P29320); details: at 0.1 µM
T1 sequence (whole entry): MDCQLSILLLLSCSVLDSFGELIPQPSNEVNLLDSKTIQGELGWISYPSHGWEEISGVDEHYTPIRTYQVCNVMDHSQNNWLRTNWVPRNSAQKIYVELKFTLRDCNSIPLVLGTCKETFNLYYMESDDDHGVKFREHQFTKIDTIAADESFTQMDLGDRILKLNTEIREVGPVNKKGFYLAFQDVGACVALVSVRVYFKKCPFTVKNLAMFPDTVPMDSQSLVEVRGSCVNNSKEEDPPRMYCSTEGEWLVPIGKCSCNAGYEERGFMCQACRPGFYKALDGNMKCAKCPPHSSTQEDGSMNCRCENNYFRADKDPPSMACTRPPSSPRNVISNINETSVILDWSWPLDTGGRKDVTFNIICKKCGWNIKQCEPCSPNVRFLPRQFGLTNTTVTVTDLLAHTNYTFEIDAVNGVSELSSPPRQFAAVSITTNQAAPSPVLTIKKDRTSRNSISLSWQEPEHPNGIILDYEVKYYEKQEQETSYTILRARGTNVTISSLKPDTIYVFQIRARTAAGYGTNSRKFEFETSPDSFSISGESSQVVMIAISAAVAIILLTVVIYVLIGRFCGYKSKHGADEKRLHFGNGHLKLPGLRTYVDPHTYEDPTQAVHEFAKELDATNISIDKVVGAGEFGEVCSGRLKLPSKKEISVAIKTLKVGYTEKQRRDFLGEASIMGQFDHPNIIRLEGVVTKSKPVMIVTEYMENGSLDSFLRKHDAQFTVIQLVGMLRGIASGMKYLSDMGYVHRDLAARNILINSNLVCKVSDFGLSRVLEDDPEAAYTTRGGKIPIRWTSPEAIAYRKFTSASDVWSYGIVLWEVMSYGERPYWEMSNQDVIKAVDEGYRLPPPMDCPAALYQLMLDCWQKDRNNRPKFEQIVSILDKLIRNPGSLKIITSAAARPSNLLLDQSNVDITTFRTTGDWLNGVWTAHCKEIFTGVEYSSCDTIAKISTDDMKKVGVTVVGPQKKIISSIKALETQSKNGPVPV

[7] = biological target: T1, Ephrin type-A receptor 3 (Homo sapiens); details: at 1 µM
[8] = biological target: Ephrin type-A receptor 4 (Homo sapiens) (UniProt P54764); details: at 0.1 µM
Ephrin type-A receptor 4 (Homo sapiens), sequence (P54764 whole entry): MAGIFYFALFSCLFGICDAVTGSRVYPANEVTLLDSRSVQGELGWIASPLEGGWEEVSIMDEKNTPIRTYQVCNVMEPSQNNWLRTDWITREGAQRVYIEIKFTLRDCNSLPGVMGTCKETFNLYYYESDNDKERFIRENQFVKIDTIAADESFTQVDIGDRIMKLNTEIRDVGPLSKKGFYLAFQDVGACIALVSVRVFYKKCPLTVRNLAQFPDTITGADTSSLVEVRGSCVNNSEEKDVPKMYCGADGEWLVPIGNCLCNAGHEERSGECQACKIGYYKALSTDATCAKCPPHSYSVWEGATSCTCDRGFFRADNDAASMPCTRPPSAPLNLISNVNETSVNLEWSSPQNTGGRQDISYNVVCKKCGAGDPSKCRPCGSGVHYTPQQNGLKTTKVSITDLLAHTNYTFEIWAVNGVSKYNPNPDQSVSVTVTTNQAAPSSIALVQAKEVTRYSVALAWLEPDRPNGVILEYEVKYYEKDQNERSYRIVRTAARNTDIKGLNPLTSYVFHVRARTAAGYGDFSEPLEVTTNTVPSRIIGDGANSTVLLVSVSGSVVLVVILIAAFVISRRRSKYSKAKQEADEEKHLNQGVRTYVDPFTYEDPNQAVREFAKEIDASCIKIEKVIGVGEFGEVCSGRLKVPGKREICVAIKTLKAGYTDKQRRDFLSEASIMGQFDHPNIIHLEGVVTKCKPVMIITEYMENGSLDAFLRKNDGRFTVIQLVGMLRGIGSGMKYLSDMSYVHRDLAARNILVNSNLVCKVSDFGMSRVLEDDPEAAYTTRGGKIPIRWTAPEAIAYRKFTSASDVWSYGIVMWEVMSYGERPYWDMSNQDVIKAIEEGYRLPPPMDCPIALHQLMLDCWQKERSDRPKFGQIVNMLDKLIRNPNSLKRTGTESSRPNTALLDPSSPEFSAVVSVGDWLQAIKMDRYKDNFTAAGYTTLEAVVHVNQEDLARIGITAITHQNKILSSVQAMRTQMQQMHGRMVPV

[9] = biological target: Ephrin type-A receptor 4 (Homo sapiens) (UniProt P54764); details: at 1 µM
[10] = biological target: T2, Ephrin type-B receptor 2 (Homo sapiens) (UniProt P29323); details: at 0.1 µM
T2 sequence (whole entry): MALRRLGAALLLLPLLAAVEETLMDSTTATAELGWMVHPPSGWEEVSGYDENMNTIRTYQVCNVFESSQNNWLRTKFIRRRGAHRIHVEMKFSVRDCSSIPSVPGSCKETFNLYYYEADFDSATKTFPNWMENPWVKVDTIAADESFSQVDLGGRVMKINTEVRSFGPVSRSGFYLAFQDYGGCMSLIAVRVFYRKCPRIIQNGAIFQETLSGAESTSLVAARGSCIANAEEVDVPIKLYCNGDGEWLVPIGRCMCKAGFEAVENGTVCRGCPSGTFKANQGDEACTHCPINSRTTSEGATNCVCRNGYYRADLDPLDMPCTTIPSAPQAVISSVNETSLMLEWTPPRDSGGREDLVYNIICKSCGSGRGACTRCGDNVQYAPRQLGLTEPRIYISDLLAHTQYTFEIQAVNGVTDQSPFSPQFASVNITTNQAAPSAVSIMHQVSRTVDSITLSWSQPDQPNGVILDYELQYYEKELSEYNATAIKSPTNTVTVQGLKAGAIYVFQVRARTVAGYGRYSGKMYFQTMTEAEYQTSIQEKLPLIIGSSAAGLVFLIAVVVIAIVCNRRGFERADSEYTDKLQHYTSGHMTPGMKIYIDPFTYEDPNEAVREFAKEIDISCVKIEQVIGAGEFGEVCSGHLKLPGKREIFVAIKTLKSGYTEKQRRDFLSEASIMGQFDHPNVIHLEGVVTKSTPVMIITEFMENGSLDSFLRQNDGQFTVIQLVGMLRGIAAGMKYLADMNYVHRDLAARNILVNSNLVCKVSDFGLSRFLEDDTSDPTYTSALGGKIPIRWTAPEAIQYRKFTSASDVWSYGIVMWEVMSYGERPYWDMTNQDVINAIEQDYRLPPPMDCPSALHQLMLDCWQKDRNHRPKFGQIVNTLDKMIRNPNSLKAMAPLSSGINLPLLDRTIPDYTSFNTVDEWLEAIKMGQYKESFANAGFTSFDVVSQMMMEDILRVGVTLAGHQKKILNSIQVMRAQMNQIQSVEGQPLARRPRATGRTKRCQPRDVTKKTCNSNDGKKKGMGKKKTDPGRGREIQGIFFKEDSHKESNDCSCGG

[11] = biological target: T2, Ephrin type-B receptor 2 (Homo sapiens); details: at 1 µM
[12] = biological target: T3, Ephrin type-B receptor 3 (Homo sapiens) (UniProt P54753); details: at 0.1 µM
T3 sequence (whole entry): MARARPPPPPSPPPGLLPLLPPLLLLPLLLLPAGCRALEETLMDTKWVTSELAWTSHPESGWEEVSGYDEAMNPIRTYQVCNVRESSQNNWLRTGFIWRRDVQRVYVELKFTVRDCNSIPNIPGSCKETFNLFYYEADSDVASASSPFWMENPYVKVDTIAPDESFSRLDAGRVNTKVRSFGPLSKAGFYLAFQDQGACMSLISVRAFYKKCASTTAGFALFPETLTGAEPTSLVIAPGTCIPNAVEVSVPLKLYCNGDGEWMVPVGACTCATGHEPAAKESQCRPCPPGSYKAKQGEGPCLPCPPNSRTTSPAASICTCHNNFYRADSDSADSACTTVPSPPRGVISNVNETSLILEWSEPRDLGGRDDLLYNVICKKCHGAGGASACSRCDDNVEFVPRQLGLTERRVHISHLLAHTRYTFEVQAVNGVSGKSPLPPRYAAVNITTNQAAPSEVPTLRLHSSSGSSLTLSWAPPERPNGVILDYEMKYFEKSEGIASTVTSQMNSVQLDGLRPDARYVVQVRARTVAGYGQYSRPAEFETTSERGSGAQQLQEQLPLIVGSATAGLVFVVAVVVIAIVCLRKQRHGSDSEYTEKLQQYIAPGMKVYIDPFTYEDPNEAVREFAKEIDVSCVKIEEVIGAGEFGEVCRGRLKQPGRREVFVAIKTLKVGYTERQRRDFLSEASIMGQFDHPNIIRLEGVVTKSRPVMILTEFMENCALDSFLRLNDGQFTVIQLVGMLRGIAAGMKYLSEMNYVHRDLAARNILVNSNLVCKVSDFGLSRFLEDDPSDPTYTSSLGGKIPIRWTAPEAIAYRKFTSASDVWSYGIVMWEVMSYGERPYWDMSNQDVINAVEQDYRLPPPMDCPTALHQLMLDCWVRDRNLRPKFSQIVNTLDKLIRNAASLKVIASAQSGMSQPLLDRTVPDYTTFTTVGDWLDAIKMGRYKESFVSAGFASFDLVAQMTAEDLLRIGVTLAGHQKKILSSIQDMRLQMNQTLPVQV

[13] = biological target: T3, Ephrin type-B receptor 3 (Homo sapiens); details: at 1 µM
[14] = biological target: T4, Ephrin type-B receptor 4 (Homo sapiens) (UniProt P54760); details: at 0.1 µM
T4 sequence (whole entry): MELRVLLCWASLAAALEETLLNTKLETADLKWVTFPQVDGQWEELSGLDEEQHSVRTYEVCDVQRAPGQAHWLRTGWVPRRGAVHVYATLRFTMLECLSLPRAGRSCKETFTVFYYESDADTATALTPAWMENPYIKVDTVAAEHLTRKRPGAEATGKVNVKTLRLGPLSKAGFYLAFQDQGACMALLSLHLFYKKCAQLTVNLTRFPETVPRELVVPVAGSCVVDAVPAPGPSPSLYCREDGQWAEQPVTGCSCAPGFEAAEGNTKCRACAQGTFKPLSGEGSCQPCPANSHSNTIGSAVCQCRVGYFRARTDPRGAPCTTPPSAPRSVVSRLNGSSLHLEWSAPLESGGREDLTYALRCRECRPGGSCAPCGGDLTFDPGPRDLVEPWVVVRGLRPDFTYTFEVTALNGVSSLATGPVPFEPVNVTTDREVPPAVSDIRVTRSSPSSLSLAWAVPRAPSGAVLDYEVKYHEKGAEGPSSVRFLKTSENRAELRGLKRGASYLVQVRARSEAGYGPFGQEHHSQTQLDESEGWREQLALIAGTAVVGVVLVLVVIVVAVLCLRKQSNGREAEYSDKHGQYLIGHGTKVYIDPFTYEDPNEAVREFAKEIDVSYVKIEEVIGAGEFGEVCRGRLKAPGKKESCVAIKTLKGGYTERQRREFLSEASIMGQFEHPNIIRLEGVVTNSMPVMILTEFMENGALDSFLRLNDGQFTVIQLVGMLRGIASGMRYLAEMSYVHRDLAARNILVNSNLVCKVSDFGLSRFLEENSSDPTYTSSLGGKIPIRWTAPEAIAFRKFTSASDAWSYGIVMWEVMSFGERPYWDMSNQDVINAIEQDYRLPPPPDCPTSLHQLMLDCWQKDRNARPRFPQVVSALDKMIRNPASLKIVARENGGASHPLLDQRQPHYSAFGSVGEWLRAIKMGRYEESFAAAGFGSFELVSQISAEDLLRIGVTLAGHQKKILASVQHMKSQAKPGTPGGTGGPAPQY

[15] = biological target: T4, Ephrin type-B receptor 4 (Homo sapiens); details: at 1 µM
[16] = biological target: Receptor tyrosine-protein kinase erbB-2 (Homo sapiens) (UniProt P04626); details: at 0.1 µM
Receptor tyrosine-protein kinase erbB-2 (Homo sapiens), sequence (P04626 whole entry): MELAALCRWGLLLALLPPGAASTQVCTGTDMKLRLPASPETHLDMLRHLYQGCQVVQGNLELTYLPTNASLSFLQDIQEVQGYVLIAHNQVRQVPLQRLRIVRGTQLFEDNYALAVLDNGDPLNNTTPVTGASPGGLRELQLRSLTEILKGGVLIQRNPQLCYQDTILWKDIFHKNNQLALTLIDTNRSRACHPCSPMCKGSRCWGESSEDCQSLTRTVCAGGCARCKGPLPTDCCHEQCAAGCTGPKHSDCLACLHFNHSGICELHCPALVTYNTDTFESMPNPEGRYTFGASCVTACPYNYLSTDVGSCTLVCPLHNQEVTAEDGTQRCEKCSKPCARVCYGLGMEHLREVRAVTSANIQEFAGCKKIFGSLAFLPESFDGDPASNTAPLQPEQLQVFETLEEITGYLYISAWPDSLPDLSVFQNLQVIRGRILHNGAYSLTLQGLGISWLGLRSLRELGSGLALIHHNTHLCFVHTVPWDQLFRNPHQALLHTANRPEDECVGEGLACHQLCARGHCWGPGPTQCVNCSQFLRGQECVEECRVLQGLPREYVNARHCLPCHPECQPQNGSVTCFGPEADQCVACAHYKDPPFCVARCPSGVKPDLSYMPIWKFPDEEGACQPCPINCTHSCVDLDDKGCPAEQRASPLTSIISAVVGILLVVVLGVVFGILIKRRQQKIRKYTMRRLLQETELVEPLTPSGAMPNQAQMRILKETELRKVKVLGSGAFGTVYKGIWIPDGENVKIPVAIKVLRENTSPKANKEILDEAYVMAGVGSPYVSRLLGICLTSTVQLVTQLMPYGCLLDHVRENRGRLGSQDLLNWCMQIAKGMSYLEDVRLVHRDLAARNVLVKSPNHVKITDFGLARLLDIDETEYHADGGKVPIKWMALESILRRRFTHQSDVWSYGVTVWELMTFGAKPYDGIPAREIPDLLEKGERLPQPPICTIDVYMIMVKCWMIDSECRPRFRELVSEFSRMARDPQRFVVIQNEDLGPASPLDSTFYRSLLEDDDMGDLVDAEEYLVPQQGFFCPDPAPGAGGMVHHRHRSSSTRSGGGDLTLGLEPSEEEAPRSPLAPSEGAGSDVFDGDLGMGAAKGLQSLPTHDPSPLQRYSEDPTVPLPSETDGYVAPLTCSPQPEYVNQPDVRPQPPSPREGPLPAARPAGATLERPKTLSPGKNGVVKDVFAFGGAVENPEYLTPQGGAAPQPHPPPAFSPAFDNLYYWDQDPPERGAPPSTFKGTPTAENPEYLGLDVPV

[17] = biological target: Receptor tyrosine-protein kinase erbB-2 (Homo sapiens) (UniProt P04626); details: at 1 µM
[18] = biological target: Receptor tyrosine-protein kinase erbB-4 (Homo sapiens) (UniProt Q15303); details: at 0.1 µM
[19] = biological target: Receptor tyrosine-protein kinase erbB-4 (Homo sapiens) (UniProt Q15303); details: at 1 µM
[20] = biological target: Tyrosine-protein kinase Fer (Homo sapiens) (UniProt P16591); details: at 0.1 µM;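 further: reported figures are averaged percent inhibition of FER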

Epidermal growth factor receptor (Homo sapiens), P00533 [L858R,T790M], sequence (P00533 whole entry T790M/L858R, looked up): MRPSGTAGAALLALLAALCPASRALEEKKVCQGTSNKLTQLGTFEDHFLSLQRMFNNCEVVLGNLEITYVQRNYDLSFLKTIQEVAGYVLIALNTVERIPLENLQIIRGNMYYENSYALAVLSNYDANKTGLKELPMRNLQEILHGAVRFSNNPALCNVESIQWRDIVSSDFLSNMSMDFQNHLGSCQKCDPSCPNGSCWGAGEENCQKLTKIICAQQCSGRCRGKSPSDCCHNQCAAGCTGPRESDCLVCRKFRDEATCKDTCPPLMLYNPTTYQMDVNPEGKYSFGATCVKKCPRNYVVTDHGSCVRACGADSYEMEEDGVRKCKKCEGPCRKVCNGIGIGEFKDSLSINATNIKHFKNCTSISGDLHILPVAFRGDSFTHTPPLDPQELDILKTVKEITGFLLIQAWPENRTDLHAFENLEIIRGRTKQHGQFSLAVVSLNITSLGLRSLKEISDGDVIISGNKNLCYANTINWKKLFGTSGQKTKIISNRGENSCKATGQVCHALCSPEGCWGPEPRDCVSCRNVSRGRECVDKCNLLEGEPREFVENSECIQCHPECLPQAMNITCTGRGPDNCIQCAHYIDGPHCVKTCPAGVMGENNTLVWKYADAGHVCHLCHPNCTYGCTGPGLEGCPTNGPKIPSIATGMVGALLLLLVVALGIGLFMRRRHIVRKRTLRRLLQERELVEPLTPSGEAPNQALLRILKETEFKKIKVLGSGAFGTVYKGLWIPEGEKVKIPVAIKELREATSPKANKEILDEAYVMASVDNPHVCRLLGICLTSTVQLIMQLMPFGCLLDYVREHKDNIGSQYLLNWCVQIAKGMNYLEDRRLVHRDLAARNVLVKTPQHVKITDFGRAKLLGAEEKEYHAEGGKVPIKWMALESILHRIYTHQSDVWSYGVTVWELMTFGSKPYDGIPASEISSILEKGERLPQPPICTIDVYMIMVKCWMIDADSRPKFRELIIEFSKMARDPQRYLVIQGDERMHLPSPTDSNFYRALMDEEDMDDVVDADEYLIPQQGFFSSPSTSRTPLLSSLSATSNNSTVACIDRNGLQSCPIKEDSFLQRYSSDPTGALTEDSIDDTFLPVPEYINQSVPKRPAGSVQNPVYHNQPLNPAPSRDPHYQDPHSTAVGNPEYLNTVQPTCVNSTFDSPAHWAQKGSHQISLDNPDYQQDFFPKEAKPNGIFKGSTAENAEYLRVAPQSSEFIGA
Epidermal growth factor receptor (Homo sapiens), P00533 [T790M], sequence (P00533 whole entry T790M): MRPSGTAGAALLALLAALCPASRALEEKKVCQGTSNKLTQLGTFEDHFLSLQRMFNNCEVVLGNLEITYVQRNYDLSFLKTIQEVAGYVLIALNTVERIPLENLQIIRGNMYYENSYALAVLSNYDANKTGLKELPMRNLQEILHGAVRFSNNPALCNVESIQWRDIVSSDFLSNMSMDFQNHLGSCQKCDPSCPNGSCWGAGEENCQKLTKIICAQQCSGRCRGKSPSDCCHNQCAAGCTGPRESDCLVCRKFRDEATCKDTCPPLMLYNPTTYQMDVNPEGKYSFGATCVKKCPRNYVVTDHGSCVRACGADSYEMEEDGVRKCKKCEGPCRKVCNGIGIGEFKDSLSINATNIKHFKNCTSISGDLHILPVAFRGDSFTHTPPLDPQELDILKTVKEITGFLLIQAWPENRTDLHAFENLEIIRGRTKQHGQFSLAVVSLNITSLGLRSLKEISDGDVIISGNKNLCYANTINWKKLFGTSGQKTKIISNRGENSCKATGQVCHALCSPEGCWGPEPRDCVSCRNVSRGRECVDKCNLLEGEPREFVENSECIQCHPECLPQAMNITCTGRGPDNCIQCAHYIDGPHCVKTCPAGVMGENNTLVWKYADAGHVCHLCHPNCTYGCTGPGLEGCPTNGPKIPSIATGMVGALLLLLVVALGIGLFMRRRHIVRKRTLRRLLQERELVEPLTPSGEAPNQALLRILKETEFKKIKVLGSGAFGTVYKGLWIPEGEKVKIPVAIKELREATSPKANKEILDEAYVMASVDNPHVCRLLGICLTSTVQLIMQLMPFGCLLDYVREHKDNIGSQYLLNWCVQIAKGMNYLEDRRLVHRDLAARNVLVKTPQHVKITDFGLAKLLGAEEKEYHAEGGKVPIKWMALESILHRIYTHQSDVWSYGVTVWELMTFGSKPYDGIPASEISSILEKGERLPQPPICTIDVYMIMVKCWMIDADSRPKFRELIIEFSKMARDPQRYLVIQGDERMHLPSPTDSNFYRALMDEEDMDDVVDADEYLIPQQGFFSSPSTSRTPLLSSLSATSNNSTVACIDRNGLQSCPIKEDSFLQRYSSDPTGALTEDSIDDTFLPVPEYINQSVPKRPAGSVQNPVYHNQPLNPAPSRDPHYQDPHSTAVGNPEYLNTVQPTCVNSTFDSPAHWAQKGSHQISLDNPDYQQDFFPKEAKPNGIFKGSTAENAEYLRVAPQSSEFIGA

| SMILES | inhibition [1] [%] | inhibition [2] [%] | inhibition [3] [%] | inhibition [4] [%] | inhibition [5] [%] | inhibition [6] [%] | inhibition [7] [%] | inhibition [8] [%] | inhibition [9] [%] | inhibition [10] [%] | inhibition [11] [%] | inhibition [12] [%] | inhibition [13] [%] | inhibition [14] [%] | inhibition [15] [%] | inhibition [16] [%] | inhibition [17] [%] | inhibition [18] [%] | inhibition [19] [%] | inhibition [20] [%] |
| --- | --- | --- | --- | --- | --- | --- | --- | --- | --- | --- | --- | --- | --- | --- | --- | --- | --- | --- | --- | --- |
| O=C1NC(=O)C(c2cccc(Cl)c2)=C1Nc1ccc(O)c(Cl)c1 | -0.85 | 0.92 | 0.61 | 0.74 | 1.32 | 0.53 | -2.04 | 1.17 | -8.81 | -3.19 | -8.35 | 2.73 | -5.14 | 1.15 | -0.03 | 0.29 | -5.89 | 5.49 | 6.06 | 3.79 |
| COc1cc(C)c(NC(=O)CN(C)C)cc1Nc1nc(Nc2cccc(F)c2C(N)=O)c2cc[nH]c2n1 | 30.3 | 14.3 | 54.2 | 0.91 | -1.18 | 3.57 | 1.85 | 6.35 | -1.05 | 4.98 | 8.75 | 4.52 | 0.2 | 2.62 | 1.31 | 0.48 | -0.4 | 10.4 | 32.1 | 81.8 |
| COc1cc2ncn(-c3cc(OCc4ccccc4Cl)c(C(N)=O)s3)c2cc1OC | 0.02 | -1.12 | 1.19 | -2.86 | -1.31 | -1.62 | 0.98 | 0.5 | 7.32 | 2 | 7.08 | 2.15 | 1.6 | 0.55 | 3.38 | -1 | 2.47 | -1.93 | 9.17 | 2.47 |
